Reference: PubChem BioAssay AID623870 (Broad Institute, 2012)
Out of some 390,000 compounds screened, about 2,600 (0.67%) were called active.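 Rule for the calls: active = mean inhibition of replicates at least 50% and at least half of replicates each reaching 50%; inconclusive = half or more replicates reach 50% but mean below 50%; inactive = the rest.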 The sample as a whole holds a higher share of actives than the screen did.

What follows are compounds tested against Transforming acidic coiled-coil-containing protein 3 (Homo sapiens) (UniProt Q9Y6A5) (assay: inhibitors of ARNT PAS-B binding to TACC3 – biochemical, AlphaScreen, single concentration, primary screen (AID 623870;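 note: 0% = complete ARNT plus TACC3 wells and 100% = ARNT alone without TACC3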)). Settings: AlphaScreen His-ARNT PAS-B/GST-TACC3 binding, luminescence; at 9.99 µM; active compounds read high; TACC3 fragment carries E629A point mutation.

Structure (SMILES) | inhibition
COc1cccc(NC(=O)Nc2ccc3c(c2)C(=O)N(C)C[C@@H](OC)[C@H](C)CN(CC2CC2)[C@H](C)CO3)c1 | -0.496% (inactive)
CCC(=O)Nc1ccc2c(c1)C(=O)N(C)[C@@H]1CC[C@@H](CC(=O)NCCN3CCCCC3)O[C@@H]1CO2 | -4.58% (inactive)
C[C@H]1CN([C@@H](C)CO)C(=O)c2cc(C#Cc3ccccc3F)cnc2O[C@H]1CN(C)C | -2.77% (inactive)
O=C(C[C@H]1CC[C@H](NC(=O)C2CCC2)[C@@H](CO)O1)NCCCN1CCOCC1 | 0.473% (inactive)
COc1cccc(S(=O)(=O)N[C@H]2CC[C@H](CCN)O[C@H]2CO)c1 | 0.015% (inactive)
O=C(NC1CCCC1)[C@H]1[C@H](CO)[C@H]2Cn3c(ccc(-c4ccccc4F)c3=O)[C@@H]1N2C(=O)CC1CC1 | -1.58% (inactive)
C[C@H](CO)N1C[C@H](C)[C@@H](CN(C)C(=O)C2CCCCC2)Oc2cc(C3=CCCC3)ccc2S1(=O)=O | 5.91% (inactive)
COc1ccc(S(=O)(=O)N(C)C[C@H]2OCCCC[C@H](C)Oc3ccc(NC(=O)CCC(F)(F)F)cc3C(=O)N([C@@H](C)CO)C[C@@H]2C)cc1 | 1.97% (inactive)
CN(C)C(=O)C[C@@H]1CC[C@@H](NS(=O)(=O)c2ccccc2)[C@H](CO)O1 | 1.05% (inactive)
CCNC(=O)C[C@@H]1CC[C@H](NC(=O)NC2CCCCC2)[C@H](CO)O1 | 14.7% (inactive)
COc1ccccc1-c1ccc([C@@H]2[C@@H](CO)N3CCCCN(C(=O)c4ccncc4)C[C@@H]23)cc1 | -0.716% (inactive)
CC(C)(C)Nc1nc(-c2ccccn2)nc2ccccc12 | 93% (active)
COC(=O)CCCCCCC(=O)Nc1ccc(C2OC(CSc3nc(-c4ccccc4)c(-c4ccccc4)o3)CC(c3ccc([N+](=O)[O-])cc3)O2)cc1 (stereo not given) | 1.18% (inactive)
Cn1c(SCC(=O)C(C)(C)C)nnc1-c1ccccn1 | 13.6% (inactive)
O=C(NCC[C@@H]1CC[C@H](NC(=O)Nc2cc(F)ccc2F)[C@@H](CO)O1)Nc1ccc(Cl)cc1 | -4.66% (inactive)
COc1cccc(/C=N\NC(=O)C2=NNC(=O)C2C)c1O (stereo not given) | 71.4% (active)
CCOC(=O)C1CCN(C(=O)C2CCN(S(=O)(=O)c3c(C)noc3C)CC2)CC1 | 46.8% (active)
Cn1c(=NC(=O)c2cnccn2)sc2ccccc21 | 50.2% (active)
Cc1ccc(S(=O)(=O)Nc2ccc3c(c2)C(=O)N([C@H](C)CO)C[C@H](C)[C@H](CN(C)S(C)(=O)=O)O3)cc1 | -7.55% (inactive)
Cc1cc(C(=O)NC2CCN(Cc3ccccc3)CC2)n[nH]1 | -0.213% (inactive)

Structure (SMILES) | inhibition
COc1ccc(S(=O)(=O)N(C)C[C@H]2Oc3ccc(NC(=O)CCC(F)(F)F)cc3CC(=O)N([C@H](C)CO)C[C@@H]2C)cc1 | 14.1% (inactive)
CCCNC(=O)Nc1ccc2c(c1)C(=O)N(C)C[C@@H](OC)[C@@H](C)CN(Cc1ccccn1)[C@@H](C)CO2 | -2.12% (inactive)
C[C@@H]1CN([C@H](C)CO)C(=O)Cc2cc(NC(=O)CCC(F)(F)F)ccc2O[C@@H]1CN(C)CC1CCCCC1 | 2.83% (inactive)
CC1=NNC(=O)C1CC(=O)N/N=C/c1ccncc1 (stereo not given) | 3.25% (inactive)
Cc1c(CC(=O)NCCCCCC(=O)O)c(=O)oc2cc3occ(-c4ccccc4)c3cc12 | 54.3% (active)
Cc1noc(C)c1NC(=O)Nc1ccc2c(c1)CC(=O)N([C@@H](C)CO)C[C@@H](C)[C@@H](CN(C)Cc1ccc(Cl)c(Cl)c1)O2 | -1.62% (inactive)
O=C(C[C@@H]1C[C@@H]2c3cc(NS(=O)(=O)c4ccc(F)cc4)ccc3O[C@@H]2[C@H](CO)O1)NCc1ccccc1F | -1.77% (inactive)
O=C(N[C@@H]1CC[C@H](CCn2cc(-c3ccccn3)nn2)O[C@@H]1CO)c1ccccc1 | 87.5% (active)
O=C(NNC(=S)Nc1ccccc1)c1cccc(S(=O)(=O)N2CCOCC2)c1 | 0.545% (inactive)
COc1ccc(-n2c(O)c(C=NCC(c3ccco3)N3CCCC3)c3ccccc3c2=O)cc1OC (stereo not given) | 5.52% (inactive)
CNC(=O)C[C@@H]1CC[C@@H]2[C@H](COc3ccc(NC(=O)Nc4ccccc4)cc3C(=O)N2C)O1 | -2.84% (inactive)
CO[C@@H]1CN(C)C(=O)c2ccc(NC(=O)Nc3cc(Cl)cc(Cl)c3)cc2OC[C@H](C)NC[C@H]1C | 17.2% (inactive)
CCOC(=O)C1CCN(C(=O)C2CCN(S(=O)(=O)CC)CC2)CC1 | -3.42% (inactive)
C[C@@H]1CN([C@@H](C)CO)C(=O)c2cc(NC(=O)C3CCCCC3)ccc2O[C@@H]1CN(C)S(=O)(=O)c1ccc(F)cc1 | -1.9% (inactive)
CCC(=O)N[C@H]1CC[C@H](CCn2cc(-c3cccc(OC)c3)nn2)O[C@H]1CO | -6.96% (inactive)
CC(C)CC#Cc1ccc2c(c1)O[C@H](CN(C)C(=O)c1cccnc1)[C@@H](C)CN([C@H](C)CO)S2(=O)=O | -3.52% (inactive)
C[C@@H]1CN([C@@H](C)CO)C(=O)c2cccc(NC(=O)Nc3ccc(C(F)(F)F)cc3)c2O[C@@H]1CN(C)S(=O)(=O)c1cccs1 | -2.19% (inactive)
CC=Cc1ccc2n(c1=O)C[C@@H]1[C@@H](CO)[C@H](C(=O)NCC3CC3)[C@H]2N1C(=O)c1ccccc1 (mixture of isomers) | -1.91% (inactive)
CCN(/N=C/c1ccccc1)c1cc(=O)n(C)c(=O)[nH]1 | 6.16% (active)
CN1C[C@H]2[C@@H](c3ccccc31)[C@@H](CO)N2Cc1ccccc1 | 2.13% (inactive)

Structure (SMILES) | inhibition
COCC(=O)N1C[C@@H](C)[C@H](OC)CN(C)C(=O)c2ccc(NC(=O)c3ccc(OC)cc3)cc2OC[C@@H]1C | -7.16% (inactive)
COc1ccc(S(=O)(=O)Nc2cccc3c2O[C@@H](CN(C)S(=O)(=O)c2ccccc2)[C@@H](C)CN([C@@H](C)CO)C3=O)cc1 | 1.77% (inactive)
C[C@H]1CN([C@@H](C)CO)C(=O)Cc2cc(NC(=O)Nc3ccc(F)cc3)ccc2O[C@H]1CN(C)S(=O)(=O)c1ccc(F)cc1 | -0.385% (inactive)
Cc1cc(C)nc(N/N=C/c2c(CO)cnc(C)c2O)n1 | 63% (active)
O=C(c1ccccc1)c1cccn1CC(=O)N1CCN(c2ccc(F)cc2)CC1 | 1.56% (inactive)
C[C@H]1CN([C@@H](C)CO)C(=O)c2cc(N(C)C)ccc2O[C@@H]1CN(C)C(=O)Nc1ccc2c(c1)OCO2 | 12.1% (inactive)
O=C(C[C@@H]1CC[C@@H]2[C@H](COC[C@@H](O)CN2Cc2ccc(F)cc2)O1)NCc1ccncn1 | -1.34% (inactive)
COc1ccc(-c2ccc(CNCCCN3CCOCC3)o2)cc1Cl | 2.81% (inactive)
N#CC1=C(N)Oc2c(ccc3cccnc23)C1c1ccncc1 (stereo not given) | 71.2% (active)
C[C@@H]1CN([C@@H](C)CO)S(=O)(=O)c2ccc(C3=CCCC3)cc2O[C@H]1CN(C)C(=O)CC1CC1 | 3.76% (inactive)
C[C@H]1CN([C@@H](C)CO)C(=O)c2cc(C3=CCCCC3)cnc2O[C@H]1CN(C)Cc1ccncc1 | -9.48% (inactive)
O=C(c1cccc(F)c1)N1CCN(c2ccc([N+](=O)[O-])c3cccnc23)CC1 | -1.2% (inactive)
C[C@H](CO)N1C[C@H](C)[C@H](CN(C)C(=O)Cc2ccccn2)Oc2ncc(-c3cncnc3)cc2C1=O | -0.547% (inactive)
COCCCNC(=O)Cn1cc(C(=O)C2CC2)c2ccccc21 | 1.82% (inactive)
CC(=O)N1[C@@H](CO)[C@@H]2c3ccccc3N(S(=O)(=O)c3ccccc3)C[C@@H]21 | 4.39% (inactive)
CC(C)CN(C(=O)COC(=O)c1ccc2ccccc2c1)c1c(N)n(Cc2ccccc2)c(=O)[nH]c1=O | -0.235% (inactive)
O=C(NCc1cccnc1)c1nc(-c2cccs2)no1 | -5.94% (inactive)
CO[C@H]1CN(C)C(=O)c2ccc(NC(=O)C3CC3)cc2OC[C@H](C)N(CCc2ccccc2)C[C@H]1C | -7.12% (inactive)
C[C@@H]1CN([C@@H](C)CO)C(=O)c2cc(-c3cncnc3)cnc2O[C@@H]1CN(C)C(=O)c1ccccc1F | -2.75% (inactive)
O=S(=O)(N[C@@H]1CC[C@@H](CCn2cc(-c3ccccn3)nn2)O[C@@H]1CO)c1cccc(Cl)c1 | 69.9% (active)
